Compounds with a hit are over-represented: about 6.8% of the library has one in this group of screens.
PINK1 expr mod = A Quantitative High throughput Screen to Identify Chemical Modulators of PINK1 Expression; PINK1 immunofluorescence, high-content cytometry, 24 h; Potency, µM (series often up to 76.6 µM), hits mostly activators; hit rate 0.2% among 410,000; active = well fitted activation curve with a large enough effect; inconclusive = small, poorly fitted or top-dose-only effect; cell line not stated here; also: nearly all actives have a fitted effect of over 65% in size
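Cells are seeded, rested 12 hours, then given compound at five concentrations or DMSO for 24 hours. After fixation, blocking and antibody staining, PINK1 amount and mitochondrial localization are scored; CCCP serves as control.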
KB-3-1 cytotox = qHTS assay for MDR1-selective chemotherapeutics: Primary screen using the parental adenocarcinoma cell KB-3-1 | KB-3-1 viability, CellTiter-Glo ATP luminescence, 72 h | Potency, µM (top dose mostly 46.1 µM), usual class: cytotoxic | hit rate 1.4% among 400,000 | AID 1347075, 2019; also: nearly all actives have a fitted effect of over 60% in size
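Cells are dispensed, compounds pinned in, plates held at 37 °C for 72 h, then CellTiter-Glo is added and luminescence read after 10 minutes. Cell line: parental KB-3-1 in phenol-red-free DMEM, 10% FBS.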
MCF10A rereplic = A quantitative high throughput screen for small molecules that induce DNA re-replication in MCF 10a normal breast cells; MCF 10A DNA re-replication, Hoechst nuclear intensity, 48 h; Potency, µM (doses to about 46.1 µM), actives largely listed as activators; hit rate 2.9% among 350,000; also: nearly all actives have a fitted effect of over 50% in size
PTAP TSG101 blk = qHTS Assay for Iinhibitors of HIV-1 Budding by Blocking the Interaction of PTAP/TSG101. Tumor susceptibility gene 101 protein (Homo sapiens), Q99816. Fluorescence polarization, FITC-PTAP peptide / Tsg101 binding. Potency, µM (titrated, usually from 115 µM), usual class: inhibitors. 340,000 tested, under 10 active. AID 493005, 2010; active = well fitted inhibition curve with a large enough effect in the main read-out, with a control signal flat, not every such curve was filed as active; inconclusive = small, poorly fitted or top-dose-only effect, or effect the other way, or a change in a side signal; inactive = no such curve, though single readings can be large or run the other way
Target sequence (Q99816 whole entry, looked up): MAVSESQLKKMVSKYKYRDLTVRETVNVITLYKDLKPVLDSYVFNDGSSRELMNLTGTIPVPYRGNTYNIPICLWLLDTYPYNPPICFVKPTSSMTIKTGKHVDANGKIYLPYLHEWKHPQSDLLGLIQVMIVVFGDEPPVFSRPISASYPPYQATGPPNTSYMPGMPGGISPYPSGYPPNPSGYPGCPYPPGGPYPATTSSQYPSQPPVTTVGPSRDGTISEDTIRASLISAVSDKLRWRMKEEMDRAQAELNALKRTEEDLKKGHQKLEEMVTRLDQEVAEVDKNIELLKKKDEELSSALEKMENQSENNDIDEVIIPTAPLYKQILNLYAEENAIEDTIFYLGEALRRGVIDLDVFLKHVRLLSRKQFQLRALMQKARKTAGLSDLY
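Compounds were pin-transferred onto Tsg101 binding domain (10 uM final) in HEPES pH 7.5 buffer, then FITC-PTAP peptide was added at 50 nM final. After 20 min at RT, polarization reported peptide displacement across a qHTS concentration series.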
KB-V1 cytotox = qHTS assay for MDR1-selective chemotherapeutics: Primary screen using the drug-selected MDR subline cells KB-V1. hit rate 3.4% among 400,000. Potency, µM (series often up to 46.1 µM), actives largely listed as cytotoxic. KB-V1 MDR cells viability, CellTiter-Glo, 72 h; also: nearly all actives have a fitted effect of over 60% in size
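Following 72 h at 37 degrees C with compound, KB-V1 cell viability was read by CellTiter-Glo luminescence, medium being phenol-red-free DMEM plus 10% FBS; concentration-response parameters came from normalized, curve-fitted qHTS data.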
SW480 rereplic = A quantitative high throughput screen for small molecules that induce DNA re-replication in SW480 colon adenocarcinoma cells; SW480 DNA re-replication, Hoechst DNA content imaging, 48 h; Potency, µM (top dose mostly 46.1 µM), most hits filed as activators; hit rate 1.8% among 340,000; also: nearly all actives have a fitted effect of over 55% in size
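Image-based read-out: total Hoechst fluorescence of nuclei (405 nm excitation, 500-530 nm emission), with hits raising the fraction of high-intensity nuclei. SW480 colon cells incubated 48 hr with compounds at 37 C.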
Numbers stand for hits; i = inactive; ? = inconclusive; nt = no result shown. Unless noted, calls follow the shape of the dose curve; as a rule, active = well fitted curve in the direction sought with a large enough effect; inconclusive = small, poorly fitted or top-dose-only effect, or another doubt; inactive = no such curve, though single readings can be large; an effect the other way counts as inactive or inconclusive.

SMILES	PINK1 expr mod	KB-3-1 cytotox	MCF10A rereplic	PTAP TSG101 blk	KB-V1 cytotox	SW480 rereplic
COc1ccccc1NC(=S)N(Cc1ccco1)Cc1cc2cc(C)c(C)cc2[nH]c1=O	i	?	2.1µM	i	2.6µM	5.8µM
Cc1ccnc(NC(=S)N2CCN(c3ccc(C(F)(F)F)cc3)CC2)c1	nt	i	nt	nt	i	nt
CCNc1ncc2nc(C)c(=O)n(CCC#N)c2n1	i	nt	nt	nt	nt	nt
Cc1ccc(C(=O)NC2c3ccccc3-c3ccccc32)cc1	?	6.51µM	i	i	5.17µM	13µM
CCN(CC)CCn1c2ccccc2c2cnc(N)c(C#N)c21	i	23.1µM	?	i	?	?
Cc1cc(C(C)(C)C)oc1C(=O)N(CC(=O)NC1CCCC1)c1cccc(C(F)(F)F)c1	i	i	?	i	?	i
CCC(=O)NC(c1cc(Cl)c2cccnc2c1O)C(C)C (stereo not drawn)	i	i	i	i	?	0.23µM
O=C1CC[C@@H](C(=O)NCC2Cc3cc(Cl)cc(-c4ccc5[nH]ccc5c4)c3O2)N1 (stereo partly drawn)	i	nt	nt	nt	nt	nt
CCOC(=O)c1[nH]c2c(c1Cc1ccccc1)C(=O)CC(c1ccc(C(C)(C)C)cc1)C2 (stereo not drawn)	i	i	nt	nt	i	nt
O=C(Nc1ccc(-c2ccccc2)cc1)Nc1nnc(-c2ccncc2)s1	nt	?	nt	nt	i	nt
CS(=O)(=O)N1CCc2cc(S(=O)(=O)Nc3ccc4c(c3)OCCO4)ccc21	i	?	i	i	20.6µM	i
CCn1cc2nc(SCC(=O)Nc3cc(OC)ccc3OC)n(Cc3ccc(Cl)cc3)c(=O)c2n1	i	i	nt	nt	i	nt
COc1ccc(S(=O)(=O)n2nc(C)c(S(=O)(=O)N3CCC(C)CC3)c2C)cc1C	i	i	nt	nt	?	nt
O=C(c1cccc(S(=O)(=O)NCc2ccccc2)c1)N1CCN(c2ccccc2)CC1	i	?	6.51µM	i	i	?
Cc1csc(SCC(=O)Nc2cccc(C)c2C)n1	i	i	i	i	16µM	i
Cc1ccc2c(c1)N(S(=O)(=O)c1cc(-c3onc(C)c3C)ccc1C)CCO2	i	23µM	i	i	?	?
CC1=CC(=O)N(c2cccc3c(N4C(=O)C=C(C)C4=O)cccc23)C1=O	i	?	?	i	i	13µM
CCC(=O)c1ccc(OCC(=O)c2ccc3c(c2)NC(=O)CO3)cc1	i	i	i	i	i	i
Cc1nnc(N2CCOCC2)c2nn(-c3cccc(Cl)c3)c(C)c12	i	i	i	?	3.7µM	i
Cc1c(C(=O)N(Cc2ccco2)Cc2cccs2)oc2ccccc12	i	i	?	i	16µM	i
O=C(Cc1ccccc1F)N1CCN(S(=O)(=O)c2ccc(Cl)cc2)CC1	i	i	16µM	i	i	?
Cc1c(C(=O)N(Cc2ccc(Cl)cc2)C2CCS(=O)(=O)C2)oc2ccccc12 (stereo not drawn)	i	?	i	i	8.2µM	i
Cc1ccc(C(=O)NC(=S)NCc2ccccc2)cc1Br	i	i	i	i	i	i
COc1ccc(NC(=O)CSc2nc(C)cs2)c([N+](=O)[O-])c1	i	i	i	i	23µM	i
CCOC(=O)/C=C/C(=O)Nc1ccc(Oc2ccccc2)cc1	i	i	16.4µM	i	i	i
SMILES	PINK1 expr mod	KB-3-1 cytotox	MCF10A rereplic	PTAP TSG101 blk	KB-V1 cytotox	SW480 rereplic
CCCc1cc(NCC2CCCO2)n2c(nc3ccccc32)c1C#N (stereo not drawn)	i	i	16µM	i	?	?
CCC(=O)N1N=C(c2cccs2)CC1c1ccco1 (stereo not drawn)	i	i	?	i	i	i
Cc1ccc(-c2csc(NC(=O)c3ccc(-c4ccccc4)cc3)n2)o1	i	?	?	i	15µM	i
Cc1cccc(N2CCc3c2nc2ccc(Br)cc2c3N)c1	?	i	i	i	i	i
CCCCC(=O)Nc1cc2nn(-c3ccc(OCC)cc3)nc2cc1C	i	i	nt	nt	i	nt
Cc1cccc(Nc2nc(-c3c(C)nc4ccccn34)cs2)c1	nt	?	i	i	7.31µM	?
O=C(NCC(=O)N1CCN(Cc2ccccc2)CC1)c1ccc(Cl)cc1	i	?	i	i	i	i
Cc1ccc(CSc2ncnc3ccccc23)cc1	i	i	i	i	i	i
O=c1cc(NCCc2ccccc2)c2ccccc2o1	i	?	i	i	13µM	i
CC(C)n1cnc2c(Nc3ccc(F)c(Cl)c3)nc(NCCO)nc21	i	i	?	i	i	i
CCn1c(=O)cc(SCC(=O)Nc2cc(Cl)ccc2OC)c2ccccc21	i	i	nt	nt	i	nt
COc1ccc(-n2ncc3c(N4CCN(c5cc(C)ccc5C)CC4)ncnc32)cc1	i	i	i	i	i	i
Cc1ccc2c(c1)C(c1ccc(F)cc1)N(C(=O)c1ccc(OC(C)C)cc1)CC(=O)N2 (stereo not drawn)	i	i	nt	nt	i	nt
Nc1ccc(C(=O)Nc2cccc3ncccc23)cc1	i	i	i	i	i	i
O=C1Cc2ccccc2Sc2cc(OCCCN3CCCCC3)ccc21	i	i	?	i	?	23µM
Cc1nc2sccn2c1CN1Cc2ccccc2OC(c2ccccc2F)C1 (stereo not drawn)	i	nt	nt	nt	nt	nt
COc1ccc(OC)c(S(=O)(=O)N2CCN(c3ccccc3)CC2)c1	i	i	?	i	i	i
CCOC(=O)CC1=NN(c2ccccc2)C(=O)/C1=C\c1ccc(OC)cc1OC	i	i	10.3µM	i	i	?
CCOC(=O)c1sc2ccccc2c1S(=O)(=O)N1CCN(c2cccc(OC)c2)CC1	i	?	nt	nt	?	nt
O=C1c2ccc3c4c(ccc(c24)C(=O)N1c1cccc(O)c1)C(=O)N(c1cccc(O)c1)C3=O	i	16µM	13µM	i	i	2.6µM
O=C1CC(Sc2nnc(-c3ccccc3)o2)C(=O)N1c1ccccc1 (stereo not drawn)	i	i	5.8µM	i	i	7.31µM
CCC(C)Sc1cccc(-c2nc3ccccn3c2NCc2ccccc2)c1 (stereo not drawn)	?	i	18.4µM	i	?	i
Cc1ccc(-n2c(=O)c(C#N)cc3c(=O)n4ccccc4nc32)cc1	i	i	?	i	i	2.06µM
COc1ccc(S(=O)(=O)N2CCOCC2)c(Cl)c1Cl	nt	i	7.3µM	i	i	i
